An excerpt weighted towards active compounds, which were near 13% of everything screened.
USP28 block = blocks human USP28 ubiquitin-rhodamine cleavage | purified USP28, Ub-rhodamine cleavage fluorescence, 30 min | Q96RU2 | AID 1645857 | 47,000 compounds, 3% hits | inhibition, % at 25 µM
USP30 block = blocks human USP30 ubiquitin-rhodamine cleavage | AID 1645860 | Q70CQ3 | inhibition, % at 25 µM | 47,000 compounds, 5.3% hits | purified USP30, Ub-rhodamine cleavage fluorescence
USP8 block = inhibitors of human USP8 deubiquitinase. P40818. purified USP8, Ub-rhodamine cleavage fluorescence, 30 min. inhibition, % at 20 µM. 47,000 compounds, 4.2% hits. AID 1645853
USP10 block = blocks human USP10 ubiquitin-rhodamine cleavage; 47,000 compounds, 1.1% hits; Q14694; purified USP10, Ub-rhodamine fluorescence, 60 min; inhibition, % at 20 µM
Target sequence (Q14694 whole entry, looked up): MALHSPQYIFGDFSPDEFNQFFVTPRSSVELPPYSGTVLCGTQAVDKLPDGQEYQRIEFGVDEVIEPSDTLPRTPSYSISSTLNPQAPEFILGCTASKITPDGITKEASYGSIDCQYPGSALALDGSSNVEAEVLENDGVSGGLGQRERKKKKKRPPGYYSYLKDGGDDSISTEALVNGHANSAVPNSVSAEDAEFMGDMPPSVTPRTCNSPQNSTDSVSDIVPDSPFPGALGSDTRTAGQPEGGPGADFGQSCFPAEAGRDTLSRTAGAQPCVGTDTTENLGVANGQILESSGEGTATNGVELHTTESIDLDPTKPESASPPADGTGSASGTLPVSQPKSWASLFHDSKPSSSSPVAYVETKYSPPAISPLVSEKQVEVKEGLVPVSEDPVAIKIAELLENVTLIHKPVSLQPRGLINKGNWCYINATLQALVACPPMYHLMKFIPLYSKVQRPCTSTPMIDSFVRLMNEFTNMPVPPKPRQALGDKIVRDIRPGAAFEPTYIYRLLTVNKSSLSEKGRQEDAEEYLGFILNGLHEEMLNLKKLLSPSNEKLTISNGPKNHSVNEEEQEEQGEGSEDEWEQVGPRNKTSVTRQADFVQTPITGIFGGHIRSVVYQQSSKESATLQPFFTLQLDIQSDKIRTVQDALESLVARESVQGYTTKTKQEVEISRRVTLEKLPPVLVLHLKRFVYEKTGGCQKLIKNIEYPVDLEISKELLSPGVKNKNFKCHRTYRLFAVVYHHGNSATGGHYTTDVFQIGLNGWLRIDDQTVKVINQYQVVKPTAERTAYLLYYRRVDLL
USP17 block = inhibitors of human USP17 deubiquitinase; A8MUK1; purified USP17, Ub-rhodamine cleavage fluorescence, 3 h; inhibition, % at 50 µM; 47,000 compounds, 6.5% hits; AID 1645855
An asterisk follows results filed as active. Cut-off read from the data, not from the text of the source: active = inhibition above about 30%; inactive = the rest.

Results for CC(C)n1c(=O)n(CC(=O)N2CCOCC2)c2cc(S(=O)(=O)N3CCCC3)ccc21 ?
USP28 block: 7; USP30 block: 4; USP8 block: 12; USP10 block: 2; USP17 block: 3

How did Cc1nccc(N2CCC(c3c(C(=O)N(C)C)sc4nccnc34)CC2)n1 do in these assays?
USP28 block: 8; USP30 block: 30*; USP8 block: 3; USP10 block: 3; USP17 block: 8

Results for O=C(CSc1nnc2n1CCCCC2)Nc1ccc2[nH]c(=O)[nH]c2c1 ?
USP28 block: 33*; USP30 block: 28; USP8 block: -22; USP10 block: 0; USP17 block: 68*

How did COc1ccc(CCNC(=O)c2cn(-c3ccc(F)cc3)nn2)cc1OC do in these assays?
USP28 block: 9; USP30 block: 62*; USP8 block: 3; USP10 block: 1; USP17 block: 34*

How did O=C(COC(=O)c1ccc2ncsc2c1)Nc1cccc(F)c1 do in these assays?
USP28 block: 17; USP30 block: -4; USP8 block: -1; USP10 block: -1; USP17 block: 3

How did Cc1cc(NC(=O)c2ccc(C(F)(F)F)cc2)no1 do in these assays?
USP28 block: 6; USP30 block: 40*; USP8 block: 19; USP10 block: 11; USP17 block: 13

How did CCOc1ccccc1NC(=O)Cn1c(-c2ccc3c(c2)OCO3)cn(-c2ccc(OC)cc2)c1=O do in these assays?
USP28 block: 1; USP30 block: 28; USP8 block: -8; USP10 block: 8; USP17 block: 52*

Results for CC(Oc1nncc2ccccc12)C(=O)Nc1ccc(Cl)cc1Cl (stereo not drawn) ?
USP28 block: 19; USP30 block: 72*; USP8 block: 28; USP10 block: 4; USP17 block: 67*

Results for Cc1ccc(-c2c(C(=O)Nc3ccc(S(N)(=O)=O)cc3)oc(=O)c3ccccc23)cc1 ?
USP28 block: -5; USP30 block: 23; USP8 block: 24; USP10 block: 6; USP17 block: 57*

What do the screens show for `Cc1ccc(CNC(=O)C2CCN(C(=O)c3cc(-c4ccncc4)n[nH]3)CC2)o1`?
USP8 block: -4; USP10 block: -3; USP17 block: 5

How did O=C(Nc1cccc(Cl)c1)c1nnc(C(=O)N2CCCC(C(=O)NC3CC3)C2)s1 (stereo not drawn) do in these assays?
USP28 block: 5; USP30 block: 27; USP8 block: -48; USP10 block: 0; USP17 block: -12

How did Cn1c(=O)c2c(nc(CN3CCOCC3)n2CCc2ccccc2)n(C)c1=O do in these assays?
USP28 block: 1; USP30 block: 32*; USP8 block: 5; USP10 block: 4; USP17 block: 3

Results for Cc1cccc(NC(=O)c2nn(C)c3ccccc3c2=O)c1 ?
USP28 block: 19; USP30 block: 37*; USP8 block: 7; USP10 block: -2; USP17 block: 64*

Results for COc1cc(Cl)c(C)cc1NC(=O)c1c(C)oc2ncnc(N3CCOCC3)c12 ?
USP8 block: -12; USP10 block: -3; USP17 block: 5

How did O=C1N[C@H]2CCCN(C(=O)CCCn3cccn3)[C@H]2CCCCCOc2ccccc21 do in these assays?
USP28 block: 3; USP30 block: 20; USP8 block: 12; USP10 block: 1; USP17 block: 7

Results for C/C1=C/CC(O)/C=C/C(C)C(O)C(C)/C=C(\C)C(=O)c2c(O)c(C)cc3c2C(=O)C(Cl)=C(NC(=O)\C=C/C=C/C=C\C(C)C(O)CC1=O)C3=O (stereo not drawn) ?
USP28 block: 0; USP30 block: -98; USP8 block: -90; USP10 block: -18; USP17 block: 74*

How did CCCCc1nc2sc3c(NCCN4CCOCC4)ncnc3c2c2c1CCC2 do in these assays?
USP28 block: 83*; USP30 block: -31; USP8 block: -13; USP10 block: 0; USP17 block: -14

What do the screens show for `Cn1c(SCC(=O)c2ccc3c(c2)OCCCO3)nnc1-c1ccc2ccccc2c1`?
USP28 block: 31*; USP30 block: 49*; USP8 block: -4; USP10 block: 20; USP17 block: 27

What do the screens show for `O=C(CSc1nc2c(cnn2-c2ccccc2)c(=O)[nH]1)Nc1ccc(Cl)cc1F`?
USP28 block: 15; USP30 block: 30*; USP8 block: 80*; USP10 block: 9; USP17 block: -26

Results for Cc1cccc(S(=O)(=O)Nc2ccc(-c3cn4ccc(C)nc4n3)cc2)c1 ?
USP28 block: -6; USP30 block: -17; USP8 block: -2; USP10 block: -4; USP17 block: 1

What do the screens show for `CCc1nc(SCc2nc(N)nc(Nc3ccccc3)n2)n[nH]1`?
USP28 block: 8; USP30 block: 14; USP8 block: 76*; USP10 block: 2; USP17 block: 17

Results for O=C(Nc1cccc2cccnc12)c1cccc(N2CCCCS2(=O)=O)c1 ?
USP28 block: 3; USP30 block: 13; USP8 block: 14; USP10 block: 4; USP17 block: 0

How did CCOC(=O)c1cc2c(ccn2C)n1CC(=O)NC1CC1 do in these assays?
USP28 block: -214; USP30 block: inactive; USP8 block: -55; USP10 block: -5; USP17 block: -134

How did CN(C(=O)c1ccncc1)[C@H]1CC[C@@]2(C)C[C@H](c3ccccc3)C[C@](C)(O2)[C@@H]1O do in these assays?
USP28 block: 81*; USP30 block: 29; USP8 block: 20; USP10 block: 0; USP17 block: 11

Results for CCOCC(=O)Nc1ccc(-c2nc3cccnc3s2)cc1 ?
USP28 block: 9; USP30 block: -5; USP8 block: -1; USP10 block: -1; USP17 block: 9

What do the screens show for `COc1cc2c(=O)n(Cc3ccccc3)c(=O)n(CC(=O)N3CCCc4ccccc43)c2cc1OC`?
USP28 block: 9; USP30 block: 34*; USP8 block: 20; USP10 block: 28; USP17 block: 25

Results for Cc1ccc(-c2c3c(=O)n(C)c(=O)n(C)c3cn2CCCN2CCOCC2)cc1 ?
USP28 block: 8; USP30 block: 14; USP8 block: -2; USP10 block: 1; USP17 block: 5

What do the screens show for `CC(=O)c1cccc(NC(=O)C(=O)c2cn(CC(=O)N3CCOCC3)c3ccccc23)c1`?
USP28 block: -17; USP30 block: -124; USP8 block: -11; USP10 block: -1; USP17 block: -1

What do the screens show for `O=C(NCCc1ccccc1)c1cnn(-c2ccc([N+](=O)[O-])cc2)c1C1CCNCC1`?
USP28 block: -2; USP30 block: 6; USP8 block: -326; USP10 block: 1; USP17 block: -42

From PubChem BioAssay
